Hit rate of the full screen: of about 48,000 compounds, about 13,000 (27%) showed an effect of 50% or more. The list shows a part of the results.
system: Wolbachia pipientis; assay: Anti-Wolbachia Cell-Based Screen; type: functional; parameters: scale not given: in the data most compounds retested in dose-response had high values; settings: 5 µM

With CNC(=O)CS(=O)(=O)Cc1cc(Cl)c2c(c1)OCCCO2 as the compound, how does the “Percent Effect” value read?
The value was 7.566%.

COc1ccc([C@@H]2CN(c3cnccn3)C[C@H]2N(C)C)cc1 was tested. Which “Percent Effect” value did it give?
The value was 6.916%.

For O=C(NCc1ccccc1-n1cccn1)N1CCN2CCCCC2C1 (stereo not given), which “Percent Effect” value is on record?
The value was -0.3123%.

With CCc1nc(CN2CCOC(CN(CC)c3cccnn3)C2)cs1 (stereo not given) as the compound, how does the “Percent Effect” value read?
The value was 0.2652%.

How did the “Percent Effect” value turn out when CN(C)CC(=O)N1C[C@@H]2CC[C@H](Oc3ccccc3Cl)[C@@H]2C1 was run?
The value was -7.066%.

How did the “Percent Effect” value turn out when CC(=O)N(C)c1nc(CN2CCCCC2Cn2cncn2)cs1 (stereo not given) was run?
The value was -7.447%.

How did the “Percent Effect” value turn out when CCOCC1CN(S(=O)(=O)CC)Cc2nn(C)cc21 (stereo not given) was run?
The value was -1.442%.

Which “Percent Effect” value does the source give for COC(=O)CNC(=O)C(C(C)C)n1cnc2cc(F)c(F)cc21 (stereo not given) here?
Its value is -6.926%.

How did the “Percent Effect” value turn out when COc1cnc(N2CCCC(c3ncc[nH]3)C2)nc1 (stereo not given) was run?
The value was -2.958%.

For Cc1ccc(C(=O)N2CCC3(CC2)NC(=O)CC3c2ccccc2)cn1.O=C(O)C(F)(F)F (stereo not given), which “Percent Effect” value is on record?
Its value is 15.96%.

How did the “Percent Effect” value turn out when Cc1cc(C)n(CC(C)NC2CCN(Cc3cccc(O)c3)CC2)n1 (stereo not given) was run?
Its value is -0.5082%.

How did the “Percent Effect” value turn out when O=C(O)C(F)(F)F.O=C(c1ccccn1)N1CCOC2(COCCN(Cc3cc[nH]n3)C2)C1 (stereo not given) was run?
Its value is -2.383%.

Which “Percent Effect” value does the source give for CCCC(=O)NCCc1nc2cc(-c3ccc(OC)cc3)ncn2n1 here?
The value was 102.6%.

How did the “Percent Effect” value turn out when Cn1cc(CN2CCC3(CCCN3S(C)(=O)=O)CC2)cn1 was run?
The value was 6.984%.

With COCCN(C)C[C@@H]1CN(C(=O)c2cccc(Cl)c2)C[C@@H]1CO as the compound, how does the “Percent Effect” value read?
Its value is 153.3%.

For Cc1nn(C)c(C)c1NC(=O)CNc1ccc(F)c(C(F)(F)F)c1, which “Percent Effect” value is on record?
Its value is -4.336%.

With CCN1CC2(CCC1=O)CCN(C(=O)C(O)c1cccc(Cl)c1)CC2 (stereo not given) as the compound, how does the “Percent Effect” value read?
The value was -4.5%.

CS(=O)(=O)NCCNC(=O)NC1(c2ccc(F)cc2)CCCC1 was tested. Which “Percent Effect” value did it give?
The value was 1.188%.

For O=S(=O)(CCCN1CCCC(Cn2cncn2)C1)c1ccccc1 (stereo not given), which “Percent Effect” value is on record?
Its value is 92.49%.

Which “Percent Effect” value does the source give for CCCS(=O)(=O)c1ncc(CN2CCC(CO)CC2)n1CC1CCCO1 (stereo not given) here?
Its value is 10.89%.

Which “Percent Effect” value does the source give for COc1ccc(S(=O)(=O)N2CCC[C@@H]3CN(C(=O)C4CC4)C[C@@H]32)cc1F here?
The value was 83.03%.

How did the “Percent Effect” value turn out when COc1ccc(-c2nc(CSC3CCCCNC3=O)co2)cc1 (stereo not given) was run?
Its value is -25.49%.

Which “Percent Effect” value does the source give for Cc1cc(-c2cnc(NC3CC3)nc2-c2ccoc2C)on1 here?
Its value is 65.28%.

With CN1CCN(c2cc(NC(=O)c3cnccn3)ncn2)CC1 as the compound, how does the “Percent Effect” value read?
Its value is -2.529%.

For c1ccc2c(Cc3nnc([C@H]4CCN(C5CCC5)C4)o3)c[nH]c2c1, which “Percent Effect” value is on record?
Its value is -3.783%.

Which “Percent Effect” value does the source give for CN1CCN(Cc2cccnc2)C2(CCN(c3ncc(F)cn3)C2)C1=O.O=C(O)C(F)(F)F.O=C(O)C(F)(F)F (stereo not given) here?
Its value is -9.065%.

Cc1nc(CN2CCN(C)C(=O)C23CCN(C(C)C)CC3)cs1.O=C(O)C(F)(F)F was tested. Which “Percent Effect” value did it give?
The value was 114.4%.

CC(C)C1CN(c2nccc(N)n2)CCC(=O)N1Cc1ccc(F)cc1 (stereo not given) was tested. Which “Percent Effect” value did it give?
The value was 6.607%.

How did the “Percent Effect” value turn out when O=S1(=O)CCC(N(Cc2nc(-c3ccccn3)no2)Cc2cccs2)C1 (stereo not given) was run?
Its value is 124.4%.

Which “Percent Effect” value does the source give for C[S+]([O-])c1nncn1CC(=O)c1cccc(Br)c1 (stereo not given) here?
The value was -3.709%.

How did the “Percent Effect” value turn out when N#Cc1cc2c(nc1SCc1cc(O)nc(O)n1)CCCCC2 was run?
The value was 128.9%.

CCn1nc(C)c(CN2CCC(c3ccn[nH]3)C2)c1C (stereo not given) was tested. Which “Percent Effect” value did it give?
The value was 102.4%.

CC(NC(=O)CCC1CCCCC1)c1nnc2n1CCC2 (stereo not given) was tested. Which “Percent Effect” value did it give?
The value was 97.89%.

How did the “Percent Effect” value turn out when O=C(NCCNc1ccc(C(F)(F)F)cn1)c1ccc(Cl)cc1F was run?
The value was 105.2%.

With c1cnnc(N2CCCC2CNc2nc3ccccc3o2)c1 (stereo not given) as the compound, how does the “Percent Effect” value read?
The value was 0.7954%.

For CCCN1CCCN(CCCOc2cccc(C#N)c2)CC1, which “Percent Effect” value is on record?
Its value is 7.264%.

With CSc1ccccc1CN1CCCn2nc(CNC(=O)N(C)C)cc2C1 as the compound, how does the “Percent Effect” value read?
The value was 2.043%.

With c1cc(CN2CCCC2)cc(-n2ccnc2-c2ccncc2)c1 as the compound, how does the “Percent Effect” value read?
The value was -6.612%.

For CCSc1cc(C(=O)N(C(C)C)C2CC2)ccn1, which “Percent Effect” value is on record?
The value was -12.03%.

Which “Percent Effect” value does the source give for O=C(NCCn1nc2ccccn2c1=O)c1cc[nH]n1 here?
Its value is 8.097%.

O=C(CC1CCCO1)Nc1ccc2c(ccn2CCN2CCOCC2)c1 (stereo not given) was tested. Which “Percent Effect” value did it give?
Its value is -5.067%.

Which “Percent Effect” value does the source give for CN(C)C(=O)[C@H]1C[C@H]2OCC[C@H]2N(Cc2ccc3c(c2)OCO3)C1.O=C(O)C(F)(F)F here?
Its value is 0.2139%.

For Cc1c(C2=NS(=O)(=O)N(C)C(C(=O)Nc3ccc(Br)cc3)=C2)cnn1C, which “Percent Effect” value is on record?
The value was 158.8%.

Which “Percent Effect” value does the source give for CCS(=O)(=O)N1CCC(Nc2c(F)cc(C#N)cc2F)CC1 here?
The value was 12.27%.

Which “Percent Effect” value does the source give for CCn1ncc2c1CN(C(=O)Cc1ccccn1)CC2COC.O=C(O)C(F)(F)F.O=C(O)C(F)(F)F (stereo not given) here?
Its value is -10.79%.

For CN1CCN(Cc2cnc3n2CCN(C(=O)c2cscn2)C3)CC1, which “Percent Effect” value is on record?
The value was 22%.

Which “Percent Effect” value does the source give for COc1ccc(S(=O)(=O)NCCCc2nnc3nc(C)cc(C)n23)cc1 here?
Its value is 128.4%.

With O=C(O)C1(Cc2cccc(-c3ccc(F)c(F)c3)c2)CCOCC1 as the compound, how does the “Percent Effect” value read?
The value was -9.122%.

Which “Percent Effect” value does the source give for CN1[C@H]2CC[C@@H]1CN(C(=O)c1ccc(-c3ccccc3)[nH]1)CC2 here?
Its value is 114.3%.

For CCOCc1nc(CSc2ccncc2)n(C)n1, which “Percent Effect” value is on record?
The value was -5.223%.

Source: ChEMBL document CHEMBL3988442, “University of Dundee, Small-Polar-MMV Screening Library” (2021)
